Where a name gives a salt, the structure may show the parent alone.
Columns and labels:
Experiment in all cases: Euclidean distance of Cell Painting phenotypic profile (signed KS, 77 features) to DMSO centroid (dimensionless distance); 5 or 10 uM (library dependent); higher = stronger phenotypic change vs DMSO (phenoactivity)
Details in all cases: 48 h
[1] = system: 786-O
Method in brief: (§1)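 Stained cells were imaged confocally at 20X with 9 fields per well, after 48 h of exposure to library compounds at 10 or 5 uM (set by library; 0.1% DMSO final). The cells were five cancer lines and a healthy fibroblast line. From the images, Harmony extracted 77 features, each expressed as a signed Kolmogorov-Smirnov statistic relative to same-plate vehicle wells. Phenoactivity is measured as Euclidean distance to the median vehicle profile, using plate-position-corrected, correlation-weighted profiles averaged across replicates at the top dose.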

[2] = system: A549
Method in brief: as §1

[3] = system: DU145
Method in brief: as §1

[4] = system: FB
Method in brief: as §1

[5] = system: HEPG2
Method in brief: as §1

[6] = system: OVCAR4
Method in brief: as §1

Compound	Euclidean distance [1]	Euclidean distance [2]	Euclidean distance [3]	Euclidean distance [4]	Euclidean distance [5]	Euclidean distance [6]
CCN1C(=O)NC(c2ccccc2)C1=O (stereo not given) [Ethotoin]	0.868	0.725	0.615	0.863	0.528	1.28
CCN[C@H]1CN(CCCOC)S(=O)(=O)c2sc(S(N)(=O)=O)cc21 [Brinzolamide]	1.5	1.1	1.06	1.48	0.663	2.07
O=c1ccn([C@@H]2O[C@H](COP(=O)(O)OP(=O)(O)OP(=O)(O)OP(=O)(O)OC[C@H]3O[C@@H](n4ccc(=O)[nH]c4=O)[C@H](O)[C@@H]3O)[C@@H](O)[C@H]2O)c(=O)[nH]1 [Diquafosol Tetrasodium]	0.977	0.68	0.599	1.1	0.787	1.2
C/C(O)=C(\C#N)C(=O)Nc1ccc(C(F)(F)F)cc1 [Teriflunomide]	0.702	0.732	0.988	1.1	0.844	2.02
COc1ccc(COc2ccc(Cc3cnc(N)nc3N)cc2OC)cc1	0.708	1.1	0.739	1.13	2.08	0.792
CC(C(=O)O)c1ccc2c(c1)CC(=O)c1ccccc1S2 (stereo not given) [Zaltoprofen]	1.08	1.02	1.23	0.873	0.423	1.24
O=C(Cc1ccc(-c2ccc(OCCN3CCOCC3)cc2)cn1)NCc1ccccc1	3.21	3.15	4.51	2.74	3.85	2.99
CC(C)C(=O)Oc1ccc(CO)cc1[C@H](CCN(C(C)C)C(C)C)c1ccccc1 [Fesoterodine Fumarate]	0.902	1.2	1.33	0.688	1.16	1.69
CCOC(=O)n1ccn(C)c1=S [Carbimazole]	1.03	1.11	1.2	0.945	0.319	1.09
CC(C)[C@H](N)C(=O)OCCOCn1cnc2c(=O)nc(N)[nH]c21 [Valaciclovir HCl]	1.18	1.31	2.3	0.774	1.28	1.37
CC(C)(C)C(=O)C(Oc1ccc(Cl)cc1)n1ccnc1 (stereo not given) [Climbazole]	0.898	0.838	0.641	1.02	0.579	1.29
CO/N=C(\C(=O)N[C@@H]1C(=O)N2C(C(=O)[O-])=C(C[n+]3cccc4c3CCC4)CS[C@H]12)c1csc(N)n1 [Cefpirome sulfate]	0.835	0.636	0.405	0.989	0.508	0.689
Cn1cc(/C=C2\C(=O)Nc3cccnc32)c2ccccc21	0.739	1.41	1.16	1.5	0.771	1.53
O=c1cc(-c2cccc3c2Sc2ccccc2S3)oc(N2CCOCC2)c1	0.999	0.525	0.839	1.33	1.72	1.14
C[C@]12CCC(=O)C=C1[C@@H]1C[C@@H]1[C@H]1[C@@H]3[C@@H]4C[C@@H]4[C@@]4(CCC(=O)O4)[C@@]3(C)CC[C@@H]12 [Drospirenone]	0.972	0.987	0.866	0.787	0.612	0.995
CNC(=O)c1cc(Oc2ccc(NC(=O)Nc3ccc(Cl)c(C(F)(F)F)c3)cc2)ccn1 [Sorafenib]	2.08	2.51	1.74	1.78	2.93	2.28
Cc1[nH]c(/C=C2\C(=O)Nc3ccc(S(=O)(=O)N(C)c4cccc(Cl)c4)cc32)c(C)c1C(=O)N1CCN(C)CC1	2.57	3.08	2.03	2.51	1.47	3.13
COc1cc2c(Oc3ccc4[nH]c(C)cc4c3F)ncnc2cc1OCCCN1CCCC1 [Cediranib (AZD2171)]	4.22	4.27	3.51	4.47	3.58	4.53
C[C@@H]1O[C@@H](Oc2c(-c3ccc(O)c(O)c3)oc3cc(O)cc(O)c3c2=O)[C@H](O)[C@H](O)[C@H]1O [Quercitrin]	1.05	1.14	0.64	1.09	0.738	0.915
O=C(NCc1ccncc1)C12CC3CC(C1)CC(c1ccc(Cl)cc1)(C3)C2	1.47	1.24	1.1	0.743	0.955	0.981
C[C@H](N)[C@H](O)c1cccc(O)c1 [Metaraminol Bitartrate]	0.87	0.731	0.8	1.26	0.768	0.946
O=C(O)/C=C/c1ccc(O)c(O)c1 [Caffeic Acid]	0.946	0.603	1.61	0.961	0.639	1.23
CCC[S+]([O-])c1ccc2[nH]c(NC(=O)OC)nc2c1 (stereo not given) [Albendazole Oxide]	1.29	1.23	0.768	0.918	0.943	1.26
NC(=S)N/N=C/c1ncccc1N [Triapine]	3.56	2.65	3.67	3.09	2.83	3.6
CC(=O)SCC(Cc1ccccc1)C(=O)NCC(=O)OCc1ccccc1 (stereo not given) [Racecadotril]	1.61	0.894	0.905	1.14	0.452	1.68

— the supplement of paper PMC10127200
